According to PubChem BioAssay (EPA / NIEHS):
Results filed as inconclusive are left out. Active and inactive are the calls of the source. How the source made its calls: active means hit-call score of the fitted dose curve at least 0.9, where 1 is the maximum; inconclusive means response in the unintended direction; inactive means score below 0.9.

Target: Cellular tumor antigen p53 (Homo sapiens) (UniProt P04637)
Assay: TOX21_p53_BLA_p3_ratio: Tox21 HCT-116 p53 Agonism Beta-lactamase Assay, Ratio, Phase 3 (AID 2283596)
Summary of the method: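 Cells were seeded at 4000/well, rested 5 h at 37C, then dosed with DMSO compound solutions (217-fold dilution) for 16 h. CCF4-AM substrate was loaded for 2 h at room temperature, and the 460/530 nm emission ratio was fitted for gain of signal versus DMSO.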

Cellular tumor antigen p53 (Homo sapiens), sequence (P04637 whole entry, looked up): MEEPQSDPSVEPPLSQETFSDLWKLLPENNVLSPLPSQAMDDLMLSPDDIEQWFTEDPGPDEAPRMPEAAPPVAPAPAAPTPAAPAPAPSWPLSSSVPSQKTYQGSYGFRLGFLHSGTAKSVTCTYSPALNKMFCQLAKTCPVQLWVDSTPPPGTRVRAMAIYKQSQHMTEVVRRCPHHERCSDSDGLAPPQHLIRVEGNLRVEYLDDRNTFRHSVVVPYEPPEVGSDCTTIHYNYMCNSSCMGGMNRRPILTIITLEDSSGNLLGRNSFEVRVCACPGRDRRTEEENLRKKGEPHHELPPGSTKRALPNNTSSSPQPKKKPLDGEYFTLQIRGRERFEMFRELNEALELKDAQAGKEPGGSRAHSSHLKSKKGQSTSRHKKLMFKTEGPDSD

| Compound | outcome | AC50 |
| --- | --- | --- |
| CC(C)N=c1cc2n(-c3ccc(Cl)cc3)c3ccccc3nc-2cc1Nc1ccc(Cl)cc1 | inactive | – |
| CCNC(=O)/C=C/c1cccc(Br)c1 | inactive | – |
| CC(C)(C)CC(C)(C)c1cc(Cc2cc(C(C)(C)CC(C)(C)C)cc(-n3nc4ccccc4n3)c2O)c(O)c(-n2nc3ccccc3n2)c1 | inactive | – |
| CCOC(=O)[C@H](CCc1ccccc1)N[C@@H](C)C(=O)N1Cc2ccccc2C[C@H]1C(=O)O | inactive | – |
| NC(=O)CCCCC(N)=O | inactive | – |
| CCCC(=O)OC[C@@H](OC(=O)CCC)[C@@H](OC(=O)CCC)[C@H](Cn1c2nc(=O)[nH]c(=O)c-2nc2cc(C)c(C)cc21)OC(=O)CCC | inactive | – |
| CCC(C)C(C(=O)OCC[N+](C)(CC)CC)c1ccccc1 (stereo unspecified) | inactive | – |
| CCCCCCCCCCCCC(=O)O | inactive | – |
| COc1cc2nc(N3CCN(C(=O)C4COc5ccccc5O4)CC3)nc(N)c2cc1OC (stereo unspecified) | inactive | – |
| CNc1cc(OC)c(C(=O)N[C@H]2CCN(Cc3ccccc3)[C@H]2C)cc1Cl | inactive | – |
| OCCN1C[C@H](O)[C@@H](O)[C@H](O)[C@H]1CO | inactive | – |
| CC(C)(C)NC[C@H](O)COc1cccc2c1CCCC2=O | inactive | – |
| Cc1ccc(NC(=O)N(C)C)cc1NC(=O)N(C)C | inactive | – |
| OCCN1CCN(CCCN2c3ccccc3C=Cc3ccccc32)CC1 | inactive | – |
| OCC(S)CS (stereo unspecified) | – | 35.7 µM (active) |
| CC(=O)OC[C@H]1O[C@@H](O[C@H]2[C@H](O)[C@@H](OC(=O)c3ccccc3C(=O)O)[C@H](O)O[C@@H]2COC(C)=O)[C@H](O)[C@@H](OC(=O)c2ccccc2C(=O)O)[C@@H]1O | inactive | – |
